Only some compounds are listed: those with a hit (about 1.1% of all), similar ones and a draw of the others.
BioA inh = M. tuberculosis BioA enzyme inhibitors, primary screen, biochemical, plate reader, single point, HTS. purified M. tuberculosis BioA enzyme. 7,8-diaminopelargonic acid synthase BioA (Mycobacterium tuberculosis). inhibition, % at 9.99 µM. actives 0.096% (n = 360,000); in the data active = inhibition above about 40%; inconclusive = no clear call, values can overlap the other calls
PfHsp40 yeast = rescue of yeast from PfHsp40 toxicity, primary screen, S. cerevisiae, ATP luminescence; S. cerevisiae expressing PfHsp40, growth rescue; growth rescue, % at 12.5 µM; actives 0.68% (n = 340,000); AID 504582, 2011; in the data active = growth rescue above about 28%, passing the limit was not always enough; inconclusive = no clear call, values can overlap the other calls;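 note: yeast W303a lacking pdr1 and pdr3 grown in galactose medium; growth measured after three days at 30 °C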
FadD28 binding = inhibitors of FadD28 bisubstrate probe binding, primary screen, biochemical, fluorescence polarization, single point; Mycobacterium tuberculosis FadD28 fatty-acid-AMP ligase; inhibition, % at 12.5 µM; actives 0.22% (n = 360,000); in the data active = inhibition above about 8.5%, passing the limit was not always enough; inconclusive = no clear call, values can overlap the other calls
TcdB GH inh = TcdB glycohydrolase inhibitors, primary screen, biochemical, single point, plate reader. Toxin B (Clostridioides difficile), P18177. TcdB glycohydrolase enzymatic assay. inhibition, % at 9.99 µM. actives 0.24% (n = 350,000). AID 652162, 2013; in the data active = inhibition above about 10%
Target sequence (P18177 whole entry, looked up): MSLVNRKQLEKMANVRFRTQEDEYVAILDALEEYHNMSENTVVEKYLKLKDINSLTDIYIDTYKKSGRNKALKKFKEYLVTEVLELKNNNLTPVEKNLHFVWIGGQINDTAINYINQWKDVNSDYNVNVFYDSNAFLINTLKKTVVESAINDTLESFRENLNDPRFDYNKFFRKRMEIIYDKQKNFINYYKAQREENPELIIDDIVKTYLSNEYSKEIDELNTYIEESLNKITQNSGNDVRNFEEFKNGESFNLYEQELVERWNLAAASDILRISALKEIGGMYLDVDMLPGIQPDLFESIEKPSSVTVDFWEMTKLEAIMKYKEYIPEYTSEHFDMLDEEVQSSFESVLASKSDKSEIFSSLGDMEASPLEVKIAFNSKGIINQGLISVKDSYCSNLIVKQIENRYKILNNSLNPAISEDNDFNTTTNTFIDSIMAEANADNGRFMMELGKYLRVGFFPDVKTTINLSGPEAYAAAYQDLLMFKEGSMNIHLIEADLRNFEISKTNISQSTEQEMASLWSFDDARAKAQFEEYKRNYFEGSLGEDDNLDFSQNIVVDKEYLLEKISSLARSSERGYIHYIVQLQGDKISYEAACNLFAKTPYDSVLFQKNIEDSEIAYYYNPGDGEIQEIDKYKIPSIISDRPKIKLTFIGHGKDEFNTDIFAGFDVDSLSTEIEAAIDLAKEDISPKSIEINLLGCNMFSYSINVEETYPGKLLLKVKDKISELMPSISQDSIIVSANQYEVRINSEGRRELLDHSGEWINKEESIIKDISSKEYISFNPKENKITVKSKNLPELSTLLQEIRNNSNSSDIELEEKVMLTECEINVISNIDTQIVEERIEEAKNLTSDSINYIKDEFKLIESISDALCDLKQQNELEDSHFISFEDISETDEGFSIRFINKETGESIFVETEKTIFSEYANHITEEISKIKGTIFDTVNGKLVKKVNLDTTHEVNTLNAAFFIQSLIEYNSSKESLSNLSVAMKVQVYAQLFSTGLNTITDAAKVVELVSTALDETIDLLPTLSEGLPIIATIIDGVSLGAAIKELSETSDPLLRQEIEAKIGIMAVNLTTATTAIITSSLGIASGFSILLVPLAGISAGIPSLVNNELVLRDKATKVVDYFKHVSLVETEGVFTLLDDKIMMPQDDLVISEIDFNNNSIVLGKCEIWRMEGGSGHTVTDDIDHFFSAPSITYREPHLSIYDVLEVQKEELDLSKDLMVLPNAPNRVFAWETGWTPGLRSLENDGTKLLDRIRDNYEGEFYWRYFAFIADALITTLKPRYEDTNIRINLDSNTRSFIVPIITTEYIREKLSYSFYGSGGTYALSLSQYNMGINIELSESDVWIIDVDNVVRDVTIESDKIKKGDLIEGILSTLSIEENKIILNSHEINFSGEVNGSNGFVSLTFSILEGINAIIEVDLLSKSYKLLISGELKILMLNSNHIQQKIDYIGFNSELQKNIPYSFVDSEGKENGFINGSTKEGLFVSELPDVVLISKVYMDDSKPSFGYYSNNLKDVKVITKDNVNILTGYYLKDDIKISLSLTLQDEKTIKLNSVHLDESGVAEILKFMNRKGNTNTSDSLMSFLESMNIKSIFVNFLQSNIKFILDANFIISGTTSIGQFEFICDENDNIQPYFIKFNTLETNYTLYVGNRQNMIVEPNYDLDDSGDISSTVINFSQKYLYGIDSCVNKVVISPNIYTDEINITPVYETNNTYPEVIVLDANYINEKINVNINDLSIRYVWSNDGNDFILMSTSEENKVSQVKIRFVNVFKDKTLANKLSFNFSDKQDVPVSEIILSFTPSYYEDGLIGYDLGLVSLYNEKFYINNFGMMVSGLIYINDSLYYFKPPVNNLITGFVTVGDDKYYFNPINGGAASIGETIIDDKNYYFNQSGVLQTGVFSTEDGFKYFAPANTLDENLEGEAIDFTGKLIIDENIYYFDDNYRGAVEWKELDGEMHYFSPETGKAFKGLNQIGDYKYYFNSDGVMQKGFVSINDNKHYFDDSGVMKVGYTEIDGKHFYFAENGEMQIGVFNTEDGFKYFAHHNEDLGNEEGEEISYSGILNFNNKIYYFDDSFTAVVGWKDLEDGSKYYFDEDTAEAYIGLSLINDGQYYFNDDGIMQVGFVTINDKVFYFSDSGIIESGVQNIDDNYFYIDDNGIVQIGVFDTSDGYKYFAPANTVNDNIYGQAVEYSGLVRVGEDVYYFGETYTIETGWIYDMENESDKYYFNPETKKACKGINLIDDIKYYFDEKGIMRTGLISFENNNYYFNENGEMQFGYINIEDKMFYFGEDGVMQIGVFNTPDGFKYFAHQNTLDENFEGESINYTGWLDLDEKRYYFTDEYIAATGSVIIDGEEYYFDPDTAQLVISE
PrP UTR inh = inhibition of PrP 5' UTR reporter expression. cell-based PrP 5' UTR mRNA reporter, plate reader. inhibition, % (no concentration beside the values). actives 0.35% (n = 340,000). AID 488862, 2010; in the data active = inhibition above about 52%
Of the large screens only hits and unclear results are named; the others gave an inactive call; ! = not confirmed by another sample.

CNc1oc(/C=C/c2ccccc2)nc1C#N	none (no result: BioA inh, TcdB GH inh)
O=C(NNC(=O)c1cc(Br)ccc1O)c1csc(N2CCOCC2)n1	PfHsp40 yeast 76 (no result: TcdB GH inh)
O=C(C1CCOCC1)N1CC[C@@H]2[C@H]1c1cc(-c3ccc(F)cc3)ccc1N[C@@H]2CO	none (no result: PfHsp40 yeast, FadD28 binding, PrP UTR inh)
C[C@@H]1CN([C@H](C)CO)C(=O)Cc2cc(NC(=O)Nc3ccccc3)ccc2O[C@H]1CN(C)C	none (no result: PfHsp40 yeast, FadD28 binding, PrP UTR inh)
Brc1ccc(CN2CCN(c3ncc(Cc4ccccc4)cn3)CC2)cc1	none (no result: BioA inh, PfHsp40 yeast, FadD28 binding, PrP UTR inh)
Cc1noc(NS(=O)(=O)c2ccc(N/C=C\C(=O)c3cccc4ccccc34)cc2)c1C	FadD28 binding 23.7
CCOC(=O)c1ccccc1NC(=O)CSc1ccc(-c2ccccn2)nn1	PfHsp40 yeast 210.9
C[C@@H]1CN([C@H](C)CO)C(=O)Cc2cc(NS(=O)(=O)c3ccccc3)ccc2O[C@H]1CN(C)S(=O)(=O)c1ccccc1	none (no result: PfHsp40 yeast, FadD28 binding, PrP UTR inh)
CN(C)C(=O)c1ccc(-c2ccc3c(c2)[C@@H]2[C@@H](CCN2C(=O)C2CCCCC2)[C@H](CO)N3C)cc1	none (no result: BioA inh, PfHsp40 yeast, FadD28 binding, PrP UTR inh)
CCCNC(=O)N1CC[C@@H]2[C@@H](CO)N(C)c3ccc(-c4ccccc4)cc3[C@@H]21	TcdB GH inh 10.6 (no result: BioA inh, PfHsp40 yeast, FadD28 binding, PrP UTR inh)
O=C(COC(=O)c1ccc([N+](=O)[O-])o1)Nc1ncc(Cl)cc1Cl	PfHsp40 yeast 49.2 (no result: BioA inh)
CCn1c(=O)c(CCC(=O)NCCN2CCOCC2)c(C)c2c(C)nn(-c3ccccc3)c21	none
COc1cc(NCCCC(C)N)c2ncccc2c1 (centres undefined)	FadD28 binding 8.7 (no result: TcdB GH inh)
CCCn1c(C(O)c2cc(OC)c(OC)c(OC)c2)nc2ccccc21 (centres undefined)	none
COCCNC(=O)C[C@H]1C[C@H]2c3cc(NC(=O)C4CCOCC4)ccc3O[C@H]2[C@H](CO)O1	none (no result: PfHsp40 yeast, FadD28 binding, PrP UTR inh)
CCCCCC(=O)N[C@@H](c1ccccc1)[C@@H](O)C(=O)O[C@H]1C[C@@]2(O)[C@@H](OC(=O)c3ccccc3)C3[C@](C)(C(=O)[C@H](OC(C)=O)C(=C1C)C2(C)C)[C@@H](O)C[C@H]1OC[C@@]31OC(C)=O (some centres undefined)	none
Cc1cccc(N(C)S(=O)(=O)c2ccc(-c3cnc(C4CC4)o3)cc2)c1	PrP UTR inh 59
Oc1ccc(O)c(C=NNC(=S)NC2CC3CC2C2C=CCC32)c1 (centres undefined)	FadD28 binding 17.8 (no result: PfHsp40 yeast, PrP UTR inh)
O=c1c2ccccc2c(-c2ccc(O)cc2)nn1-c1cccc(C(F)(F)F)c1	PfHsp40 yeast 240, FadD28 binding inconclusive (no result: TcdB GH inh)
Cc1cccc(NC(=O)CN2C(=O)N/C(=C/c3ccc(C)o3)C2=O)c1	none (no result: TcdB GH inh)
Cc1c(C(=O)O)cccc1-n1c(C)cc(/C=N/Nc2ccc([N+](=O)[O-])cn2)c1C	FadD28 binding 34.1 (no result: BioA inh)
O=C(O)c1ccccc1NS(=O)(=O)c1ccc(N/N=C/c2ccc(O)c(O)c2)c([N+](=O)[O-])c1	FadD28 binding 53.2
CCOC(=O)/C=C/C(=O)Nc1cccc([N+](=O)[O-])c1	PfHsp40 yeast 189.3 (no result: BioA inh, TcdB GH inh)
Cc1c(C(=O)c2ccc(F)cc2)c2ccccn2c1CCc1ccccn1	none (no result: BioA inh, PfHsp40 yeast)
CC(C)CNC(=O)C(=O)NCC1CCCN1S(=O)(=O)c1cccs1 (centres undefined)	TcdB GH inh 13.1
COc1ccccc1S(=O)(=O)N[C@H]1C=C[C@H](CC(=O)N2CCN(C)CC2)O[C@H]1CO	none (no result: PfHsp40 yeast, FadD28 binding, PrP UTR inh)
O=C(Nc1ccc2c(c1)OCO2)N[C@@H]1CC[C@@H](CC(=O)N2CCN(c3ccccc3)CC2)O[C@@H]1CO	none (no result: PfHsp40 yeast, FadD28 binding, PrP UTR inh)
Cc1nn(Cc2ccc(F)cc2)c(Cl)c1/C=N/NC(=O)c1ccccc1	none (no result: BioA inh)
O=C(Nc1ccc(OC(F)F)c(Cl)c1)Nc1ccc2c(c1)OCO2	none (no result: BioA inh, TcdB GH inh)
COc1cc(OC)c(C(=O)Nc2ccc(C(=O)c3ccccc3)cc2)cc1OC	PfHsp40 yeast 154.0
COCC(=O)Nc1ccc2c(c1)OC[C@@H](C)N(Cc1cccnc1)C[C@H](C)[C@@H](OC)CN(C)C2=O	none (no result: PfHsp40 yeast, FadD28 binding, PrP UTR inh)
O=c1c2ccccc2oc2ccc(NCCCN3CCOCC3)cc12	TcdB GH inh 13
C[C@H](CO)N1C[C@H](C)[C@H](CN(C)S(C)(=O)=O)Oc2ccc(NS(=O)(=O)c3ccccc3)cc2C1=O	none (no result: PfHsp40 yeast, FadD28 binding, PrP UTR inh)
O=C(Nc1ccc(N2CCCCCC2)cc1)c1ccccc1Cl	none
CCOC(=O)c1nnn(-c2nonc2N)c1-c1ccc(F)cc1	TcdB GH inh 12.0
CCc1cccc2c(C(=O)CN3C(=O)NC4(CCCCCC4)C3=O)c[nH]c12	FadD28 binding 53
O=C1CC(O)(C(F)(F)F)Oc2c1ccc1ccccc21 (centres undefined)	PfHsp40 yeast 54
CNC[C@@H]1Oc2ncc(-c3ccc(C#N)cc3)cc2C(=O)N([C@H](C)CO)C[C@@H]1C	none (no result: PfHsp40 yeast, FadD28 binding, PrP UTR inh)
Cn1cccc1C(=O)NS(=O)(=O)c1ccccc1Cl	PfHsp40 yeast 86.0 (no result: BioA inh, TcdB GH inh)
CCN1CCN(c2cc(N3CCN(C(=O)c4ccco4)CC3)c3c4c(onc24)-c2ccccc2C3=O)CC1	none (no result: TcdB GH inh)
CC1(C)CCC[C@]2(C)[C@H]3CC(=O)O[C@]3(C)CC[C@@H]12	none
COc1cc(NC(=O)CSc2ccc(-c3ccccn3)nn2)cc(OC)c1	PfHsp40 yeast 221.3
CC(=O)N1CCN(c2ccc(S(=O)(=O)N3CCCCC3)cc2[N+](=O)[O-])CC1	none
COc1ccc(/C=C2\SC(=O)N(CC(=O)Nc3ccc(F)cc3)C2=O)cc1O	none
COc1ccc2c(c1)Cc1cc(NC(=O)c3ccccc3-c3ccccc3C(=O)O)ccc1-2	FadD28 binding 10.7 (no result: PfHsp40 yeast, PrP UTR inh)
Cc1cc(SCC(=O)N/N=C/c2ccco2)nc2ccccc12	TcdB GH inh 14.1 (no result: BioA inh)
Cc1ccc(NC(=O)C2CCN(S(=O)(=O)c3cccs3)CC2)cc1	none (no result: BioA inh)
O=C(C1CCOCC1)N1CC[C@@H]2[C@@H](CO)Nc3ccc(-c4ccc(F)cc4)cc3[C@@H]21	TcdB GH inh 10.5 (no result: PfHsp40 yeast, FadD28 binding, PrP UTR inh)
C[C@@H]1CN([C@@H](C)CO)C(=O)c2cc(C#C[C@@H](C)O)cnc2O[C@H]1CN(C)CC1CCCCC1	none (no result: PfHsp40 yeast, FadD28 binding, PrP UTR inh)
Cc1c(C(=O)c2ccccc2)c2ccccn2c1CCc1ccccn1	TcdB GH inh 13 (no result: BioA inh)
S=C(Nc1ccccc1)Nc1ccc(OCc2ccccc2)cc1	none (no result: TcdB GH inh)
O=C(c1cccs1)N(c1cccc(Cl)c1)C1C=CS(=O)(=O)C1 (centres undefined)	none (no result: BioA inh)
O=[N+]([O-])c1ccc(NN=C(c2ccccc2)c2ccccc2)nc1	PfHsp40 yeast 54.8
CO[C@@H](CN(C)CC1CCOCC1)[C@@H](C)CN(C(=O)Nc1ccc(F)cc1)[C@@H](C)CO	none (no result: PfHsp40 yeast, FadD28 binding, PrP UTR inh)
C=Cc1c(C)c2cc3[nH]c(cc4nc(cc5nc(cc1[nH]2)C(C)=C5CCC(=O)O)C(CCC(=O)O)=C4C)c(C)c3C=C	FadD28 binding 43.3!
Cc1ccc(S(=O)(=O)N(C)C[C@@H]2Oc3cc(-c4cccc(F)c4)ccc3S(=O)(=O)N([C@H](C)CO)C[C@H]2C)cc1	none (no result: PfHsp40 yeast, FadD28 binding, PrP UTR inh)
CN1c2ccc(-c3cccc(C#N)c3)cc2[C@H]2[C@H](CCN2C(=O)NC2CCCCC2)[C@H]1CO	none (no result: PfHsp40 yeast, FadD28 binding, TcdB GH inh, PrP UTR inh)
O=C(NN=Cc1cc(=O)[nH]c(=O)[nH]1)c1ccncc1	PfHsp40 yeast 29.6 (no result: BioA inh)
CCCn1c(N)c(C(=O)CSc2nc(C)cs2)c(=O)[nH]c1=O	PfHsp40 yeast 26.5 (no result: BioA inh, TcdB GH inh)
